Measurements: PubChem BioAssay AID2653 (National Center for Advancing Translational Sciences (NCATS), 2010)
Records with an inconclusive call do not appear. Calls of active or inactive are those of the source. Calls follow the shape of the dose curve; as a rule, active = well fitted curve in the direction sought with a large enough effect; inconclusive = small, poorly fitted or top-dose-only effect, or another doubt; inactive = no such curve, though single readings can be large or run the other way.

Experiment: Secondary Assay for Activators of Human Pyruvate Kinase M2 isoform - Cell Titer Glo Cytotoxicity for Probe SAR; also: % of control where 0% means no effect
Settings: HeLa viability, CellTiter-Glo ATP luminescence, 24 h; series mostly up to 58.2 µM; activity change, negative = cytotoxicity: at the top concentration
Experimental: NIH Chemical Genomics Center [NCGC]
Matthew G. Vander Heiden, M.D., Ph.D. [Harvard Medical School, 77 Avenue Louis Pasteur, Boston, MA 02115]
We have identified a series of activators of the M2 isoform of human pyruvate kinase. The assay described here examines the cytotoxicity of these compounds by measuring the total ATP content of Hela cells after 24 hrs of exposure to compound.
500 Hela cells/ 4ul in media (DMEM with high glucose, 10% FBS, 1x Pen Strep, 1x NEAA) were dispensed into a white solid 1536-microwell plate with a Thermo Multidrop. The plates were incubated at 37 degrees Celsius for 24 hours. The cells were then treated with compounds using the Kalypsys pin tool, delivering 23 nl of test compounds and the control doxorubicin. The plates were then incubated for an additional 24 hours at 37 degrees C after which 4 ul of Promega Cell-Titer Glo was dispensed using the Thermo Multidrop. The plates were incubated at room temperature for 10 min before reading luminescence on the Perkin Elmer ViewLux with images collected with 2x binning and a 5 sec exposure time.

| SMILES | activity change, negative = cytotoxicity |
| --- | --- |
| Cc1ccc(NS(=O)(=O)c2ccc3c(c2)CCC(=O)N3)cc1F | -1.87% (inactive) |
| Cn1c2cc(S(C)=O)sc2c2cnn(Cc3cccc(O)c3)c(=O)c21 (stereo not given) | -14.4% (inactive) |
| Cc1ccc2nc(-c3ccc(C)o3)c(Nc3ccc4c(c3)OCO4)n2c1 | -28.6% (inactive) |
| Cc1ccc(N(C)S(=O)(=O)c2ccc3c(c2)CCC(=O)N3)cc1C | -13.9% (inactive) |
| O=C1CCc2cc(S(=O)(=O)Nc3ccncc3)ccc2N1 | -16.1% (inactive) |
| Cc1ccccc1OC1=NS(=O)(=O)c2ccccc21 | 2.36% (inactive) |
| O=C1CCc2cc(S(=O)(=O)Nc3cccc(B(O)O)c3)ccc2N1 | -11.5% (inactive) |
| Cc1ccccc1NS(=O)(=O)c1ccc2c(c1)CCC(=O)N2 | -15.2% (inactive) |
| Cc1ccc(NS(=O)(=O)c2ccc3c(c2)CCC(=O)N3)cc1C | -10.7% (inactive) |
| Cc1ccn2c(NC3CCCCC3)c(-c3ccc(C)o3)nc2c1 | -12.8% (inactive) |
| O=C1c2ccccc2C(=O)N1c1cncc2ccccc12 | -5.97% (inactive) |
| Cc1ccc(Nc2c(-c3ccsc3)nc3c(C)cccn23)cc1 | -21.1% (inactive) |
| O=C1CCc2cc(S(=O)(=O)Nc3ccc4ccccc4c3)ccc2N1 | -30.1% (inactive) |
| CN(C)c1cccc(S(=O)(=O)N2CCCN(S(=O)(=O)c3ccc4c(c3)OCCO4)CC2)c1 | -21.2% (inactive) |
| CC(=O)N1c2ccc(S(=O)(=O)Nc3ccc(C)c(C)c3)cc2CC1C (stereo not given) | -24.5% (inactive) |
| Cc1ccc(-c2nc3ccccn3c2Nc2ccccc2C)o1 | -15.4% (inactive) |
| Cc1ccc(NS(=O)(=O)c2ccc3c(c2)CCO3)cc1C | 13.2% (inactive) |
| Cc1ccc(NS(=O)(=O)c2cc3c(cc2-c2cn[nH]c2)NC(=O)CO3)cc1C | -2.65% (inactive) |
| Cc1ccc(NS(=O)(=O)c2ccc3c(ccn3C)c2)cc1C | -14.2% (inactive) |
| O=C1c2ccccc2C(=O)N1c1ccc(O)cc1 | -5.26% (inactive) |

| SMILES | activity change, negative = cytotoxicity |
| --- | --- |
| CC(C)Nc1cccc(S(=O)(=O)N2CCCN(S(=O)(=O)c3ccc4c(c3)OCCO4)CC2)c1 | -20.5% (inactive) |
| CC(=O)Nc1ccc(S(=O)(=O)Nc2ccc(C)c(C)c2)cc1 | -3.49% (inactive) |
| Cc1ccc(NS(=O)(=O)c2cc3c(cc2Cl)NC(=O)CO3)cc1C | -9.17% (inactive) |
| O=C1CCc2cc(S(=O)(=O)Nc3cc(F)cc(Cl)c3)c(F)cc2N1 | -20.6% (inactive) |
| COc1ccc(Nc2c(-c3ccc(C)o3)nc3ccccn23)cc1 | -10.2% (inactive) |
| Cc1cc(C)n2c(Nc3ccccc3)c(-c3ccc(C)o3)nc2n1 | -18% (inactive) |
| O=C1CCc2cc(S(=O)(=O)Nc3ccc(Cl)c(Cl)c3)ccc2N1 | -17.3% (inactive) |
| O=C1c2ccccc2C(=O)N1c1cccc2ccncc12 | 0.305% (inactive) |
| Cc1ccc2nc(-c3ccc(C)o3)c(Nc3ccc(F)cc3)n2c1 | -24% (inactive) |
| Cc1ccc(NS(=O)(=O)c2cccc(Cl)c2)cc1C | 1.83% (inactive) |
| COc1cccc(NS(=O)(=O)c2ccc3c(c2)CCC(=O)N3)c1 | -26.9% (inactive) |
| CNc1cc2c(cc1S(=O)(=O)Nc1ccc(C)c(C)c1)CCC(=O)N2 | -25.8% (inactive) |
| O=C1c2ccccc2C(=O)N1c1cccc(=O)[nH]1 | 1.18% (inactive) |
| O=C1c2ccccc2C(=O)N1c1cccnc1 | -29.8% (inactive) |
| Cc1ccc(NS(=O)(=O)c2cc3c(cc2F)NC(=O)CC3)cc1Cl | -30.8% (inactive) |
| Cc1ccc2nc(-c3ccc(C)o3)c(NC3CCCC3)n2c1 | -16.7% (inactive) |
| O=C1c2ccccc2C(=O)N1Cc1ccccc1 | -17.4% (inactive) |
| O=S1(=O)N=C(Oc2ccccc2Cl)c2ccccc21 | -12.1% (inactive) |
| CN=c1nc(-c2ccccc2)n(-c2ccccc2)s1 | -22.6% (inactive) |
| Cc1ccc(NS(=O)(=O)c2ccc(-c3ccccc3)cc2)cc1C | 1.34% (inactive) |
